A selection: hits, their analogues and other compounds. The true share with any hit is near 4%.
Shn3 inh set2: inhibitors of Schnurri-3 3'UTR reporter in osteoblasts. inhibition, % at 12.5 µM. actives 0.52% (n = 360,000). Clone20 osteoblast Shn3 3'UTR firefly luciferase, 24 h;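 active = mean inhibition of at least 75% with every replicate also reaching 75%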;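 note: 0% = median of neutral control wells and 100% = pilot-screen positive control compound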
Mdm2 MdmX PPI: inhibitors of human Mdm2/MdmX interaction. AID 485346. O15151+Q00987. inhibition, % at 8 µM. actives 3% (n = 330,000). SaOS-2 split-luciferase Mdm2/MdmX complementation, luminescence;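 active = inhibition of at least 50% at 8 µM in the primary screen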
Gli-Sufu antag: blocks Gli-Sufu signaling in a luciferase reporter; inhibition, % at 5 µM; actives 0.74% (n = 340,000); Sufu-KO-LIGHT fibroblasts, Gli luciferase reporter luminescence; AID 588413;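 active = inhibition above about 55%, limit read from the data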;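 note: 0% = DMSO-treated cells and 100% = wells with medium but no cells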
PAX8 reporter: inhibitors of PAX8 transcriptional activity in RMG-I cells. AID 652154. actives 1.2% (n = 360,000). RMG-I TPO-luciferase reporter, SteadyGlo, 24 h. inhibition, % at 12.6 µM;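 active = mean replicate inhibition at least 60% with every replicate also reaching 60%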;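 note: luciferase light reporting Pax8 driven TPO promoter activity; plate controls were median of neutral control wells for no effect and mitoxantrone controls for full effect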
CSC inhib: blocks cancer stem cells | cancer stem cell-like cells viability, luminescence | inhibition, % at 7.5 µM | actives 1.1% (n = 300,000) | AID 2717; in the data active = inhibition above about 75%; tested in HMLE shEcad cells
Beta cell apopt: beta cell apoptosis inhibition | INS-1E cytokine-induced death, ATP luminescence, 48 h; percent of positive-control rescue, neutral wells zero | protection from apoptosis, % (test concentration not listed) | actives 0.8% (n = 300,000) | AID 435005;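 active = Every replicate reaches about 75%, or at least half do and their mean reaches it too, limit read from the data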;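 note: 0% = cytokine-treated negative control wells and 100% = positive control rescue; higher means more ATP so stronger rescue from cytokine killing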
Mdm2 MdmX conf: human Mdm2/MdmX binding inhibition, confirmed. inhibition, % at 8 µM. actives 55% (n = 10,000). shares compounds with Mdm2 MdmX PPI. luminescent assay; in the data active = inhibition above about 40%
Full FLuc ctr: full-length luciferase inhibition in Mdm2/MdmX counter-screen | actives 77% (n = 6,200) | SaOS-2 full-length luciferase counterscreen, luminescence | shares compounds with Mdm2 MdmX PPI | inhibition, % at 8 µM;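 active = mean inhibition at 8 µM reaching about 37%, which flags the compound as non-specific, limit read from the data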;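 note: p53-null SaOS-2 cells with luciferase driven by a doxycycline-inducible promoter; compound on cells about two nights before reading with doxycycline added after day one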
* hit, by the source's call; x = no result shown.

SMILES	Shn3 inh set2	Mdm2 MdmX PPI	Gli-Sufu antag	PAX8 reporter	CSC inhib	Beta cell apopt	Mdm2 MdmX conf	Full FLuc ctr
N#C[C@@H]1[C@H](c2ccc(C3=CCCCC3)cc2)[C@@H](CO)N1C(=O)Cc1ccncc1	x	x	x	-26.3	x	x	x	x
O=C(C[C@@H]1CC[C@@H]2[C@H](COC[C@@H](O)CN2Cc2cccc(C(F)(F)F)c2)O1)NCCc1ccncc1	x	x	x	16.1	x	x	x	x
COc1ccc(C2Nc3ccc4ccccc4c3-c3c2c(=O)oc2ccccc32)cc1 (stereo not drawn)	56.5	79.4*	x	x	49.1	14.3	20.6	x
CCOC(=O)c1sc(=NC(=O)c2ccc(S(=O)(=O)N(C)c3ccccc3)cc2)n(C)c1C	2.1	62.6*	45.7	-0.5	-9.9	2.2	21.1	x
O=C(CSc1nnc(-c2ccccc2)n1Cc1ccccc1)N1CCOCC1	9.2	-1.6	-0.4	x	-5.2	x	x	x
Cc1ccc(S(=O)(=O)CCc2nc3ccccc3n2CCC#N)cc1	-2.9	61.9*	19.5	x	-4.9	-17.7	36.6	32.2
COc1ccc(N/C(N)=N/c2nc(CSc3nnc(C)s3)cc(=O)[nH]2)cc1	-8.2	52.1*	-4.1	15.7	0.7	5.4	65.0*	65.4*
Cc1ccc(C(=O)C=Cc2ccc3c(c2)OCO3)c(C)c1	-58.3	x	x	-72.0	x	x	x	x
O=C(Cn1cnc2c(OCc3ccccc3)ncnc21)N[C@H](CO)Cc1cc2ccccc2[nH]1	-34.6	50.6*	-13.0	13.2	x	4.0	8.2	x
C[C@@H]1CCCCO[C@@H](CN(C)C)[C@@H](C)CN([C@H](C)CO)C(=O)c2cc(NS(C)(=O)=O)ccc2O1	x	x	x	-8.1	x	x	x	x
Oc1ccccc1-c1nnc(SCCN2CCOCC2)n1Cc1ccccc1	51.5	69.3*	0.1	56.9	19.8	60.4	18.7	x
CC1CCN(CCCNC(=O)c2ccc3c(=O)n(Cc4ccc(Cl)cc4)c(=S)[nH]c3c2)CC1	-6.2	88.1*	7.9	23.0	88.0*	-6.3	38.2	76.5*
COc1ccc(NC(=O)N(C)C[C@H]2OCCCC[C@@H](C)Oc3ccc(NS(C)(=O)=O)cc3C(=O)N([C@@H](C)CO)C[C@H]2C)cc1	x	x	x	-16.8	x	x	x	x
CN(c1ccc(F)cc1)S(=O)(=O)c1ccc(Cl)c(C(=O)Nc2ccncc2)c1	78.0	52.2*	46.6	-0.1	-15.3	39.2	28.1	x
COc1ccc(NC(=O)Nc2ccc3c(c2)C(=O)N([C@@H](C)CO)C[C@H](C)[C@H](CN(C)C(=O)Nc2ccc(F)cc2)OCCCC[C@H](C)O3)cc1	x	x	x	-5.3	x	x	x	x
CN(C)c1ccc(NC(=O)CSc2nc(C3CC3)nc3ccccc23)cc1	14.8	79.3*	-7.2	-35.8	x	2.0	44.3*	54.2*
CCOc1ccc(OCC)c(NC(=O)CN2CCN(c3cccc(C)c3)C(C)C2)c1 (stereo not drawn)	-3.3	53.0*	-7.0	x	-15.8	17.8	64.2*	46.4*
COCC(=O)Nc1ccc2c(c1)OC[C@@H](C)N(Cc1cccnc1)C[C@@H](C)[C@@H](OC)CN(C)C2=O	x	x	x	-3.4	x	x	x	x
Cn1c(=O)oc2cc(S(=O)(=O)N3CCCc4ccccc43)ccc21	19.5	54.6*	39.5	52.5	72.7	-5.9	59.2*	65.2*
CC(=O)N(\C=C/C=C/C=C1\Sc2ccccc2C1=O)c1ccccc1	-30.8	80.6*	x	-0.9	65.4	10.7	14.8	x
COc1ccc(OC)c(-c2cc(C3CCN(c4ncccc4[N+](=O)[O-])CC3)[nH]n2)c1	18.1	31.8	-11.9	32.9	x	-8.3	x	x
Cc1ccccc1S(=O)(=O)N1C[C@H](O)COC[C@H]2O[C@H](CC(=O)O)CC[C@@H]21	x	x	x	-3.5	x	x	x	x
CO[C@H]1CN(C)C(=O)c2ccc(NC(=O)C3CCCC3)cc2OC[C@H](C)N(C)C[C@H]1C	x	x	x	2.1	x	x	x	x
Cn1c(=O)cc(OCCCC(=O)NCc2ccc(F)cc2Cl)c2ccccc21	12.5	56.6*	1.1	-11.9	-6.7	-2.1	19.7	x
CCN1CCN(c2ccc(NC(=O)CCc3c(C)nc4c(-c5ccccc5)c(C)nn4c3C)cc2)CC1	1.7	88.7*	x	56.4	54.4	x	43.6*	66.4*
SMILES	Shn3 inh set2	Mdm2 MdmX PPI	Gli-Sufu antag	PAX8 reporter	CSC inhib	Beta cell apopt	Mdm2 MdmX conf	Full FLuc ctr
Cc1ccc(-n2[nH]c3c4c(ccc3c2=O)C(=O)c2ccccc2C4=O)cc1	2.6	21.7	-7.4	7.1	16.2	1.5	x	x
Cn1nnnc1Sc1ncnc2scc(-c3ccccc3)c12	7.7	78.3*	32.3	91.3*	-5.4	-13.8	-1.9	x
CCCCCn1c2c(c(=N)c3ccccc31)CCC2	68.2	59.5*	83.8*	66.7*	11.6	23.3	30.7	x
CC(=O)CSc1nc(N)c(C#N)c(-c2cccs2)c1C#N	35.8	52.4*	-10.4	x	-2.0	7.7	37.2	41.2*
CO[C@H]1CN(C)C(=O)c2ccc(NC(=O)Nc3ccccc3F)cc2OC[C@H](C)N(C(C)=O)C[C@@H]1C	x	x	x	-3.4	x	x	x	x
COc1ccc(-n2ncc3c(N4CCN(c5cccc(C)c5C)CC4)ncnc32)cc1	16.0	76.7*	4.1	0.4	-4.9	15.1	21.3	x
CC1CCCN(C(=O)c2ccc3c(=O)n(C4CCCC4)c(=S)[nH]c3c2)C1 (stereo not drawn)	30.3	14.0	45.9	22.2	29.9	-2.6	x	x
Cc1ccc(C(=O)c2cc([N+](=O)[O-])ccc2N2CCCCC2)cc1C	26.9	63.9*	42.8	36.5	-19.4	x	57.8*	60.4*
CC(C)(C)OC(=O)CNC(=O)c1[nH]cnc1C(=O)Nc1ccc(Cl)cc1	-23.9	8.7	-1.1	5.3	39.7	-1.7	x	x
Cc1noc(C)c1S(=O)(=O)Nc1ccc2c(c1)C(=O)N([C@H](C)CO)C[C@@H](C)[C@H](CN(C)Cc1ccccc1)O2	x	x	x	-10.9	x	x	x	x
CC(=O)NC(c1cc(F)c2cccnc2c1O)C1CC1 (stereo not drawn)	46.8	30.0	-5.9	8.5	1.2	14.2	x	x
CN1/C(=C\C(=O)CSc2cccc[n+]2[O-])C(C)(C)c2ccccc21	28.2	8.3	27.0	-16.9	-40.7	14.3	x	x
C[C@H](CO)N1C[C@H](C)[C@@H](CN(C)S(C)(=O)=O)OCCCC[C@H](C)Oc2ccc(N(C)C)cc2C1=O	x	x	x	-19.0	x	x	x	x
C=C(C)CN1CCN(c2c(CCC#N)c(C)c(C#N)c3nc4ccccc4n23)CC1	11.2	74.2*	0.4	x	6.1	1.0	24.1	x
CC1(NC(=O)CC(c2ccccc2)(c2ccccc2)c2ccccc2)CCN(CCCc2ccccc2)C1=O (stereo not drawn)	39.2	76.3*	-0.1	65.9*	100.0*	31.4	23.1	x
COc1cccc(NC(=O)N2C[C@H](O)COC[C@@H]3O[C@H](CC(=O)N(C)C)CC[C@H]32)c1	x	x	x	4.2	x	x	x	x
